Results reported in the supplement of paper PMC3545927.
This is one part of the list. The hit rate among all sequences tested is not known here.

Biological target: furin, P09958
Experiment: furin cleavage Z-score vs untreated control; higher = more cleavage, active = 3.5 or more, inactive = 1 or less, 8 variable residues between constant flanks
In short: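 The cleavage Z-score was derived for purified furin acting on 8-mer peptides held on magnetic beads and fused to a cDNA oligonucleotide. Digests lasted 7.5, 15 or 30 min at 1:10 enzyme:substrate in 50 mM HEPES pH 7.5 with CaCl2 and NaCl. Sequencing counts of released DNA, log-transformed against furin-free reactions, were lowess-adjusted and scaled by median absolute deviation.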

Sequence of furin, P09958 (P09958 whole entry): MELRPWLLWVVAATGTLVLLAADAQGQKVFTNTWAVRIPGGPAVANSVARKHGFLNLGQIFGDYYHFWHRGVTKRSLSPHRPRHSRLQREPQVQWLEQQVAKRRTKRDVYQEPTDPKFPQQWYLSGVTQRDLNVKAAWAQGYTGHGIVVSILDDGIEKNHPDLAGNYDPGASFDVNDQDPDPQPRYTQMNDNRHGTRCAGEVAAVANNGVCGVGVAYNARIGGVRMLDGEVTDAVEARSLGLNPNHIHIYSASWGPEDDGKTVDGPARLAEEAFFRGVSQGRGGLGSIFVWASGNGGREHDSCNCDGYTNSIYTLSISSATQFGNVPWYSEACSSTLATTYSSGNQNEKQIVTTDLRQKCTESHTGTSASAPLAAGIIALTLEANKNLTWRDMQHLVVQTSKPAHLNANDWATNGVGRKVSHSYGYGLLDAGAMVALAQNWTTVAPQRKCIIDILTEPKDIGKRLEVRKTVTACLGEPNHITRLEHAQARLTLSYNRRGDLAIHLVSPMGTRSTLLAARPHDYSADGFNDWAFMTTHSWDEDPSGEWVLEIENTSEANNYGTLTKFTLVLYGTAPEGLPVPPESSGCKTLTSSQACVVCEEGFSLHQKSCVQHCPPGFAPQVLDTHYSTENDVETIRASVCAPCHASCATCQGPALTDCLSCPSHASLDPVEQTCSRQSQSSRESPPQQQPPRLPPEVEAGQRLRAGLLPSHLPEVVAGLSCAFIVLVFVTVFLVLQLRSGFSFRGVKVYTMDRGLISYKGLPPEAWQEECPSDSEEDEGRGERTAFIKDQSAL

Row | Sequence | furin cleavage Z-score (7.5 min) | furin cleavage Z-score (15 min) | furin cleavage Z-score (30 min)
1 | CAPSWGPTDPAGNASASA [HC213] | -0.72 (inactive) | -1.18 (inactive) | 1.35
2 | CAWGNRFKKLAGNASASA [FS-315] | -1.19 (inactive) | 0.33 (inactive) | -1.11 (inactive)
3 | CALGPRFKRLAGNASASA [FS-269] | 9.05 (active) | 10.1 (active) | 9.85 (active)
4 | CAWGSRFKKLAGNASASA [FS-317] | 0.17 (inactive) | -0.284 (inactive) | 0.58 (inactive)
5 | CAWGPRFKRLAGNASASA [FS-209] | 6.86 (active) | 8.43 (active) | 8.5 (active)
6 | CAHSKKKCDEAGNASASA [HC858] | 0.938 (inactive) | -0.00521 (inactive) | -0.176 (inactive)
7 | CASPPCSAHLAGNASASA [HC2499] | 1.04 | -0.446 (inactive) | 0.95 (inactive)
8 | CAYVCCSMSYAGNASASA [HC1989] | 0.374 (inactive) | -0.0389 (inactive) | 0.11 (inactive)
9 | CAVVSCSMSYAGNASASA [HC2037] | 0.59 (inactive) | -1.65 (inactive) | 0.705 (inactive)
10 | CAPVPRQRRPAGNASASA [FS-557] | 1.31 | 0.43 (inactive) | -0.0302 (inactive)
11 | CAGPKDQKRSAGNASASA [FS-1002] | 0.96 (inactive) | 0.905 (inactive) | 0.353 (inactive)
12 | CAIHRRTPRSAGNASASA [FS-1213] | 10.3 (active) | 8.47 (active) | 7.15 (active)
13 | CAPVFRQKRSAGNASASA [FS-620] | 14.1 (active) | 12.3 (active) | 9.55 (active)
14 | CAPVPRQKRSAGNASASA [FS-1387] | 10.9 (active) | 10.8 (active) | 8.52 (active)
15 | CARVYRQKRSAGNASASA [FS-561] | 12.1 (active) | 12.4 (active) | 9.77 (active)
16 | CAPVPCHRPSAGNASASA [HC2319] | 0.318 (inactive) | 1.19 | 0.255 (inactive)
17 | CATTPCSGSLAGNASASA [HC1925] | -0.297 (inactive) | -1.38 (inactive) | -1.27 (inactive)
18 | CAMEEPSQHLAGNASASA [HC20] | -0.193 (inactive) | 1.35 | 1.68
19 | CAIHHRQKRSAGNASASA [FS-540] | 12 (active) | 10.4 (active) | 9.65 (active)
20 | CAELQRQKRSAGNASASA [FS-762] | 10.3 (active) | 11.5 (active) | 9.23 (active)
21 | CASLLKVPYFAGNASASA [HC613] | -0.873 (inactive) | 0.367 (inactive) | -0.906 (inactive)
22 | CAPARRNRRAAGNASASA [FS-837] | 8.23 (active) | 9.65 (active) | 8.04 (active)

Row | Sequence | furin cleavage Z-score (7.5 min) | furin cleavage Z-score (15 min) | furin cleavage Z-score (30 min)
23 | CAVASRNRRAAGNASASA [FS-147] | 13.1 (active) | 12.8 (active) | 9.83 (active)
24 | CAPARRSVLAAGNASASA [FS-1987] | -0.364 (inactive) | -0.766 (inactive) | -0.871 (inactive)
25 | CAPGEINRVAAGNASASA [HC1610] | 0.342 (inactive) | 1.78 | 0.355 (inactive)
26 | CALTTTQWQVAGNASASA [HC494] | 0.00411 (inactive) | -0.467 (inactive) | 0.941 (inactive)
27 | CACEIYGACYAGNASASA [HC1593] | -1.5 (inactive) | -1.53 (inactive) | -2.18 (inactive)
28 | CAGSPRPRRRAGNASASA [FS-436] | 7.08 (active) | 9.3 (active) | 7.64 (active)
29 | CAPISYLKGSAGNASASA [HC739] | 0.299 (inactive) | -0.469 (inactive) | -0.42 (inactive)
30 | CALAARPRRRAGNASASA [FS-815] | 4.52 (active) | 6.47 (active) | 5.7 (active)
31 | CAPISRPRRRAGNASASA [FS-1648] | 7.6 (active) | 8.41 (active) | 6.07 (active)
32 | CAEVYTSTWVAGNASASA [HC2189] | 0.0489 (inactive) | -1.01 (inactive) | -0.826 (inactive)
33 | CAESEVPCHRAGNASASA [HC2457] | -0.0892 (inactive) | 0.0197 (inactive) | 0.878 (inactive)
34 | CAMLECSQHLAGNASASA [HC1685] | -0.00687 (inactive) | -0.291 (inactive) | -0.319 (inactive)
35 | CALPAILSPGAGNASASA [HC1102] | -0.355 (inactive) | -0.501 (inactive) | -0.653 (inactive)
36 | CATTPNSGSWAGNASASA [HC58] | -0.658 (inactive) | -1.14 (inactive) | -1.83 (inactive)
37 | CAMLRRTKRGAGNASASA [FS-691] | -0.133 (inactive) | -0.069 (inactive) | 0.376 (inactive)
38 | CAMDARHKRGAGNASASA [FS-364] | 6.41 (active) | 8.49 (active) | 7.7 (active)
39 | CASADLVVRGAGNASASA [FS-89] | 0.299 (inactive) | -0.542 (inactive) | -0.0754 (inactive)
40 | CAHFQRVKRGAGNASASA [FS-1335] | 7.42 (active) | 6.93 (active) | 6.76 (active)
41 | CASHLRVKRGAGNASASA [FS-1280] | 7.98 (active) | 7.64 (active) | 6.42 (active)
42 | CAKYGRVKRGAGNASASA [FS-1354] | 0.448 (inactive) | 0.71 (inactive) | 0.194 (inactive)
43 | CATTPCSWSWAGNASASA [HC1888] | -2.26 (inactive) | -1.57 (inactive) | 0.135 (inactive)
44 | CAWPAPQGSRAGNASASA [HC716] | 1.18 | -0.57 (inactive) | 0.187 (inactive)
